Results reported in PubChem BioAssay AID1508600 (Functional Genomics Laboratory (NCATS/FGL), 2020).
Among all 53,000 sequences or so, about 3,700 (7%) were called active.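 How the source made its calls: active means gene knockdowns whose robust z-score for IL-1 alpha signal is at least 2 or at most -2, so actives lie on both sides; inactive means the rest.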 Many of the other results were omitted from the sample, so actives are more common in it than they were.

Assay: Components of the Cytosolic LPS Sensing Pathway: Gene Identification via Genome-wide siRNA Screen;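 further: robust z of the log signal after scaling to non-targeting control siRNA wells of the plate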
Conditions: RAW264.7 macrophages, IL-1a HTRF, actives lie on both sides, screened at 100 nM (by protocol), cells primed 5 h with Pam3CSK4 first
In short: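 Three distinct siRNAs per gene were tested singly at 100 nM in RAW264.7 macrophages. Following Pam3CSK4 priming and 24 hour LipidA transfection, IL-1a secretion was read by HTRF.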

z-score, active:
CCUUUGAAUCCCAGGUUCATT against Lmo1 3.05
GCCAAAUGUGCGUCAUCUATT against Zdhhc25 -2.54
GGUAACAAGAGGUCUAGCATT against P2ry1 3.66
GCUCUUUGGUCGAGAACCATT against Mup5 -2.42
GGAAGUGAAUAUUGAGUUUTT against Bccip 2.04
GCUUCUGUUAUGAGGCUCATT against Hif1a -2.52
GGUACAUCUUAGAGGCCAATT against Epo 2.66
GCUUUAUGGGAGACAAAGGTT against 1700022I11Rik 2.53
GGCCGUCACUACUCUGAAATT against Mgst2 -2.29
GGCAAUCAUUGGACUAUACTT against Nckap1 -2.81
CUCUAGUGUUACACUUAUUTT against Tefm 2.83
GGCCUUCCGCAUUUUAUCATT against Zfp729a 2.43

z-score, inactive:
GCCCAGGUCUAAUGUCUAATT against Tac4 0.234
UGGUCACCUUUCUCUUAUUTT against Tas2r140 -0.575
GGGAAAGGAAGUUGUUUUGTT against Epha2 0.878
CCAAAAAGAGCGAUUACCCTT against Shc1 0.368
GGUUCUUUGGCUCUGUAUGTT against Atp5c1 -0.64
GGGUAUGACCGGUAUUACATT against Atp5j2 0.213
GGCUGCACAAACAUGGUUCTT against Pard6a -0.146
GGAAGGUCAAAGUCCUUUATT against Pitpnm2 -0.685
GGAGUUUGGUAAAAUUGACTT against Dhrs7 -1.7
CCUUGCUACUCUGAUAACGTT against Tmeff1 0.761
GCGAUGUCAAUCAAUUCUGTT against Gpr37l1 0.513
GGUGUCAGAGGUAUUUUCATT against Bik -0.0455
GGGAAAGGAUUCAAUUAAGTT against Lratd2 0.0415
GCUUGAUGACUACCACUGATT against Rrp36 0.496
GCGUGAACACCUGAGGAUUTT against Rchy1 -0.323
GCCAUCACGAGCUAAAACCTT against Smad5 -1.91
CCUACUACACCACUUGGGUTT against Dpm2 0.365
GGAUGAAGAACCACUCAAATT against Ankzf1 -1.06
GGAGCUUUUGGACCACUUGTT against Tmod1 -0.892
GGAAGAAACUGGAAAGAUUTT against Ankrd23 -1.01
GGCAAUGGCUUGGUCUUUUTT against Mapk6 0.0141
GGACCUCAUCUACAGAAUGTT against Tssk1 0.878
GGUUAAGCAGAAAUUAAGATT against Supt20 -0.551
CCUGGGAGCCUAUUAUUCUTT against Ndufb10 -0.032
GGCGGAUUGAAUAAGAAGGTT against Pfn2 -0.517
GGAAGAAUUUAAGAAGUUCTT against Pdia3 1.24
GGGUUUCACCCAAAGCCUUTT against Zfp354c -1.41
GGUCCACAGAUUCUUCUAATT against Zfa-ps -0.761
GGAAGGGUCAGAAAAAUGUTT against Slc1a2 0.202
GGGAUUUUCAAAGUGAGAATT against Pmaip1 -0.502
GGCACUGUUGUGGCUGAAATT against Coro1a 1.47
GCACUCAGAACAACUAAAATT against Dglucy 0.641
GGGAAUUUAUGCAUUAGCATT against Kif2a 0.111
CCCAAAGAAUUAUGAGUGUTT against Gpr149 -0.678
GAAGCACAACCUCGGCUUUTT against AY074887 0.448
GGUGGAACUCGUCAAUAGCTT against Vat1 0.269
CCAUCUACCAUAAACUGUATT against Spata6 0.175
GGUCUACUCUUCAUAUCGCTT against Rab3d -0.566
CCUUGUUGCUCUGUCGAUCTT against Grina 0.0669
GGCUGAGCUGAUCUUCUUATT against Wnt8a -0.037
GGCAGUGAGAGUCACAAGATT against Cdipt -1.74
GGGAUUCAUACUACUUAACTT against Olfr304 1.32
CCCAAUCAGCAUUUGCUCUTT against H2-M10.3 0.104
GCAUUUUCUAGAUGGAAGCTT against Hao1 0.748
UACAUUAGUAGAAUGGAGGTT against Mageb3 -0.598
GGAUGAAGACCCAUAUGUGTT against Ap1b1 -0.287
CGGAAGAUGUUAAAACUAUTT against Slc44a3 -1.33
GCCUGUGAUCUUUUGUAUCTT against Olfr835 -0.726
GGACAUAUUGGAUGGUGAUTT against Usp2 -0.847
GGACAAUUGGAAGAUUUGGTT against Ccdc88a -1.23
CCGAAAUUUUGAGUACUGUTT against Vmn1r67 0.285
CCUACACCUAGAAAUCUAGTT against Gpr3 1.52
GGUAACAUGGCAGAUUUUATT against Aif1l 0.618
GGAGAAGAGCAGAAUAUGCTT against Baz1a -1.48
GGUGAAGUUGAAUGGAAGUTT against Crebzf -0.9
GGGCCAACUCAAAACAAAATT against Wdr37 -0.74
GGAUAGCUCAUGAUGCUGUTT against Usp13 -0.885
